Inconclusive results are not listed. A call without a number means that no potency is given here. The source made the active and inactive calls. Calls follow the shape of the dose curve; as a rule, active = well fitted cell-killing curve with a large enough effect; inconclusive = small, poorly fitted or top-dose-only effect; inactive = flat fitted curve, though single readings scatter.
Test: Cell Viability - H-4-II-E (AID 543); also: nearly all actives have a fitted effect of over 35% in size; also: potency is read from the fitted curve at half-maximal effect
Settings: H-4-II-E rat hepatoma viability; series mostly up to 92.2 µM
How it was run: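 qHTS, rat hepatoma H-4-II-E, 1500 cells/well; 40 hr compound exposure, 37 °C; CellTiter-Glo ATP luminescence after 20 min RT; AC50 by standard Hill fit.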

**Q.** Which Potency does the source give for `O=C(O)C(Br)Br` here?
**A.** inactive

**Q.** For `Cc1ccc(OP(=O)(Oc2ccc(C)cc2)Oc2ccc(C)cc2)cc1`, which Potency is on record?
**A.** inactive

**Q.** With `Brc1ccc(Oc2ccc(Br)cc2Br)c(Br)c1` as the compound, how does the Potency read?
**A.** inactive

**Q.** With `O=[N+]([O-])c1c(Cl)c(Cl)c(Cl)c(Cl)c1Cl` as the compound, how does the Potency read?
**A.** inactive

**Q.** With `ClCC(Cl)Cl` as the compound, how does the Potency read?
**A.** inactive

**Q.** For `CC(C)Br`, which Potency is on record?
**A.** inactive

**Q.** With `CC(C)[N+](=O)[O-]` as the compound, how does the Potency read?
**A.** inactive

**Q.** Which Potency does the source give for `CCCC[N+](=O)[O-]` here?
**A.** inactive

**Q.** For `Cc1cc(-c2cc(C)c(N)c(C)c2)cc(C)c1N`, which Potency is on record?
**A.** inactive

**Q.** With `Nc1cc(Cl)ccc1O` as the compound, how does the Potency read?
**A.** inactive

**Q.** With `CCN(N=O)C(N)=O` as the compound, how does the Potency read?
**A.** inactive

**Q.** With `N#CC(Cl)(Cl)Cl` as the compound, how does the Potency read?
**A.** inactive

**Q.** Which Potency does the source give for `CCCCC(CC)COC(=O)c1ccc(C(=O)OCC(CC)CCCC)c(C(=O)OCC(CC)CCCC)c1` (configuration not stated) here?
**A.** inactive

**Q.** For `Cc1cc(C)cc(OP(=O)(Oc2cc(C)cc(C)c2)Oc2cc(C)cc(C)c2)c1`, which Potency is on record?
**A.** inactive

**Q.** With `O=C(O)C(Cl)Br` (configuration not stated) as the compound, how does the Potency read?
**A.** inactive

**Q.** Which Potency does the source give for `Nc1ccc([N+](=O)[O-])cc1N` here?
**A.** inactive

**Q.** Which Potency does the source give for `O=C(O)c1cccc(Cl)c1` here?
**A.** inactive

**Q.** With `OCCCCO` as the compound, how does the Potency read?
**A.** inactive

**Q.** For `O=[N+]([O-])c1cc(Cl)c(Cl)c(Cl)c1`, which Potency is on record?
**A.** inactive

**Q.** For `CC(C)(COCC1CO1)COCC1CO1` (configuration not stated), which Potency is on record?
**A.** inactive

**Q.** With `COc1ccccc1N` as the compound, how does the Potency read?
**A.** inactive

**Q.** With `CC(C)(C)OOC(=O)c1ccccc1` as the compound, how does the Potency read?
**A.** inactive

**Q.** Which Potency does the source give for `c1ccc(N=NNc2ccccc2)cc1` here?
**A.** inactive

**Q.** For `COC(C)(C)C`, which Potency is on record?
**A.** inactive

**Q.** With `C(CCOCC1CO1)COCC1CO1` (configuration not stated) as the compound, how does the Potency read?
**A.** inactive

**Q.** For `CN(C)c1ccc(N)cc1`, which Potency is on record?
**A.** 50.1 µM (active)

**Q.** Which Potency does the source give for `O=[N+]([O-])/C=C/c1ccccc1` here?
**A.** 5.01 µM (active)

Test: Cell Viability - SH-SY5Y (AID 544); also: nearly all actives have a fitted effect of over 55% in size; also: potency is read from the fitted curve at half-maximal effect
Settings: SH-SY5Y neuroblastoma cell viability; viability change, negative = cytotoxic: at 92.2 µM (top of the series)
How it was run: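 SH-SY5Y, 1500 cells/well, 5 hr pre-incubation 37 °C; cpd 40 hr 37 °C; CellTiter-Glo 20 min RT; luminescence (ATP) read. qHTS concentration-response, Hill fit → AC50. Tamoxifen, doxorubicin as positive controls.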

**Q.** For `Cc1ccc(OP(=O)(Oc2ccc(C)cc2)Oc2ccc(C)cc2)cc1`, which Potency is on record?
**A.** inactive

**Q.** Which Potency does the source give for `Nc1ccc(Cc2ccc(N)c(Cl)c2)cc1Cl` here?
**A.** inactive

**Q.** Which viability change, negative = cytotoxic does the source give for `CN(C)c1ccc(N(C)C)cc1` here?
**A.** -98.2% (active)

**Q.** Which Potency does the source give for `O=[N+]([O-])c1c(Cl)c(Cl)c(Cl)c(Cl)c1Cl` here?
**A.** inactive

**Q.** Which viability change, negative = cytotoxic does the source give for `CN1CSC(=S)N(C)C1` here?
**A.** -83% (active)

**Q.** For `ClCC(Cl)Cl`, which Potency is on record?
**A.** inactive

**Q.** Which Potency does the source give for `CC(C)Br` here?
**A.** inactive

**Q.** With `O=[N+]([O-])c1ccc(O)c([N+](=O)[O-])c1` as the compound, how does the Potency read?
**A.** inactive

**Q.** With `CC(C)[N+](=O)[O-]` as the compound, how does the Potency read?
**A.** inactive

**Q.** With `CCCC[N+](=O)[O-]` as the compound, how does the Potency read?
**A.** inactive

**Q.** For `Cc1cc(-c2cc(C)c(N)c(C)c2)cc(C)c1N`, which Potency is on record?
**A.** inactive

**Q.** With `Nc1cc(Cl)ccc1O` as the compound, how does the viability change, negative = cytotoxic read?
**A.** -87.6% (active)

**Q.** For `CCN(N=O)C(N)=O`, which Potency is on record?
**A.** inactive

**Q.** For `N#CC(Cl)(Cl)Cl`, which Potency is on record?
**A.** inactive

**Q.** With `CCCCC(CC)COC(=O)c1ccc(C(=O)OCC(CC)CCCC)c(C(=O)OCC(CC)CCCC)c1` (configuration not stated) as the compound, how does the Potency read?
**A.** inactive

**Q.** Which Potency does the source give for `Nc1c(Br)cc([N+](=O)[O-])cc1[N+](=O)[O-]` here?
**A.** inactive

**Q.** Which Potency does the source give for `O=[N+]([O-])c1ccccc1CCl` here?
**A.** inactive

**Q.** With `Cc1cc(C)cc(OP(=O)(Oc2cc(C)cc(C)c2)Oc2cc(C)cc(C)c2)c1` as the compound, how does the Potency read?
**A.** inactive

**Q.** Which Potency does the source give for `N#CC(Br)Br` here?
**A.** inactive

**Q.** For `O=C(O)C(Cl)Br` (configuration not stated), which Potency is on record?
**A.** inactive

**Q.** With `COP(=S)(OC)SCn1nnc2ccccc2c1=O` as the compound, how does the Potency read?
**A.** 15.8 µM (active)

**Q.** With `O=C(O)c1cccc(Cl)c1` as the compound, how does the Potency read?
**A.** inactive

**Q.** For `OCCCCO`, which Potency is on record?
**A.** inactive

**Q.** Which Potency does the source give for `O=[N+]([O-])c1cc(Cl)c(Cl)c(Cl)c1` here?
**A.** inactive

**Q.** Which Potency does the source give for `Cc1ccc2c(c1N)C(=O)c1ccccc1C2=O` here?
**A.** inactive

**Q.** For `COc1ccccc1N`, which Potency is on record?
**A.** inactive

**Q.** For `COC(C)(C)C`, which Potency is on record?
**A.** inactive

**Q.** Which Potency does the source give for `C(CCOCC1CO1)COCC1CO1` (configuration not stated) here?
**A.** 31.6 µM (active)

**Q.** Which viability change, negative = cytotoxic does the source give for `CN(C)c1ccc(N)cc1` here?
**A.** -91.2% (active)

**Q.** Which Potency does the source give for `O=[N+]([O-])/C=C/c1ccccc1` here?
**A.** 12.6 µM (active)

Test: Cell Viability - Renal Proximal Tubule (AID 545); also: nearly all actives have a fitted effect of over 40% in size
Settings: renal proximal tubule cells viability; series mostly up to 91.7 µM
How it was run: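 In this qHTS format, normal rat kidney-derived proximal tubule cells in complete culture medium receive compound titrations, then sit 40 hours at 37 °C before luciferase-based ATP quantitation; potency is reported as AC50 from concentration-response curves.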

**Q.** Which outcome does the source give for `O=C(O)C(Br)Br` here?
**A.** inactive

**Q.** Which outcome does the source give for `Cc1ccc(OP(=O)(Oc2ccc(C)cc2)Oc2ccc(C)cc2)cc1` here?
**A.** inactive

**Q.** For `CN(C)c1ccc(N(C)C)cc1`, which outcome is on record?
**A.** inactive

**Q.** Which outcome does the source give for `Brc1ccc(Oc2ccc(Br)cc2Br)c(Br)c1` here?
**A.** inactive

**Q.** With `O=[N+]([O-])c1c(Cl)c(Cl)c(Cl)c(Cl)c1Cl` as the compound, how does the outcome read?
**A.** inactive

**Q.** For `CN1CSC(=S)N(C)C1`, which outcome is on record?
**A.** inactive

**Q.** With `ClCC(Cl)Cl` as the compound, how does the outcome read?
**A.** inactive

**Q.** Which outcome does the source give for `C=CC(=O)OCCO` here?
**A.** inactive

**Q.** With `CC(C)Br` as the compound, how does the outcome read?
**A.** inactive

**Q.** For `O=[N+]([O-])c1ccc(O)c([N+](=O)[O-])c1`, which outcome is on record?
**A.** inactive

**Q.** Which outcome does the source give for `CC(C)[N+](=O)[O-]` here?
**A.** inactive

**Q.** Which outcome does the source give for `CCCC[N+](=O)[O-]` here?
**A.** inactive

**Q.** With `Cc1cc(-c2cc(C)c(N)c(C)c2)cc(C)c1N` as the compound, how does the outcome read?
**A.** inactive

**Q.** Which outcome does the source give for `Nc1cc(Cl)ccc1O` here?
**A.** inactive

**Q.** Which outcome does the source give for `CCN(N=O)C(N)=O` here?
**A.** inactive

**Q.** Which outcome does the source give for `N#CC(Cl)(Cl)Cl` here?
**A.** inactive

**Q.** For `CCCCC(CC)COC(=O)c1ccc(C(=O)OCC(CC)CCCC)c(C(=O)OCC(CC)CCCC)c1` (configuration not stated), which outcome is on record?
**A.** inactive

**Q.** With `O=C(O)C(Br)CBr` (configuration not stated) as the compound, how does the outcome read?
**A.** inactive

**Q.** With `Nc1c(Br)cc([N+](=O)[O-])cc1[N+](=O)[O-]` as the compound, how does the outcome read?
**A.** inactive

**Q.** For `O=[N+]([O-])c1ccccc1CCl`, which outcome is on record?
**A.** inactive

**Q.** With `Cc1cc(C)cc(OP(=O)(Oc2cc(C)cc(C)c2)Oc2cc(C)cc(C)c2)c1` as the compound, how does the outcome read?
**A.** inactive

**Q.** For `N#CC(Br)Br`, which outcome is on record?
**A.** inactive

**Q.** For `O=C(O)C(Cl)Br` (configuration not stated), which outcome is on record?
**A.** inactive

**Q.** For `COP(=S)(OC)SCn1nnc2ccccc2c1=O`, which outcome is on record?
**A.** inactive

**Q.** For `Nc1ccc([N+](=O)[O-])cc1N`, which outcome is on record?
**A.** inactive

**Q.** With `O=C(O)c1cccc(Cl)c1` as the compound, how does the outcome read?
**A.** inactive

**Q.** Which outcome does the source give for `OCCCCO` here?
**A.** inactive

**Q.** For `O=[N+]([O-])c1cc(Cl)c(Cl)c(Cl)c1`, which outcome is on record?
**A.** inactive

**Q.** With `CC(C)(COCC1CO1)COCC1CO1` (configuration not stated) as the compound, how does the outcome read?
**A.** inactive

**Q.** With `Cc1ccc2c(c1N)C(=O)c1ccccc1C2=O` as the compound, how does the outcome read?
**A.** inactive

**Q.** With `COc1ccccc1N` as the compound, how does the outcome read?
**A.** inactive

**Q.** With `CC(C)(C)OOC(=O)c1ccccc1` as the compound, how does the outcome read?
**A.** inactive

**Q.** With `c1ccc(N=NNc2ccccc2)cc1` as the compound, how does the outcome read?
**A.** inactive

**Q.** Which outcome does the source give for `COC(C)(C)C` here?
**A.** inactive

**Q.** For `C(CCOCC1CO1)COCC1CO1` (configuration not stated), which outcome is on record?
**A.** inactive

— PubChem BioAssay (NCATS)
